Reference: PubChem BioAssay (NCATS)
Results filed as inconclusive are left out. The source made the active and inactive calls. Unless noted, calls come from the whole dose curve; as a rule, active = well fitted curve in either direction with a large enough effect (not every such curve was filed as active); inconclusive = small, poorly fitted or top-dose-only effect, or another doubt; inactive = flat fitted curve, though single readings scatter.

Key:
[1] = AP1 Signaling Pathway (AID 357); details: ME-180 AP-1-bla reporter, EGF-induced, beta-lactamase ratio, 5 h; at 17.2 µM (top of the series) unless noted;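 note: ME-180 reporter cells stimulated with EGF at its EC50 level; % is set by controls: 0 for no effect and ±100 for the full control effect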
Procedure, shortened: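 In this screen, ME-180 cells in Opti-MEM with 0.5% dialyzed FBS received EC50 EGF and compound titrations for 5 h. AP-1 reporter beta-lactamase was detected via CCF4 ratio, giving AC50 for positive and negative modulators.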

[2] = NFAT Signaling Pathway (AID 444); details: Jurkat NFAT-bla M1, carbachol, beta-lactamase ratio, 5 h; at 17.2 µM (top of the series) unless noted;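 note: carbachol stimulus at about its EC50 of 1 µM final; % is set by controls: 0 for no effect and ±100 for the full control effect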
Procedure, shortened: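 Read-out: CCF4 FRET ratio (460 nm/530 nm) after 1 h RT dye loading, used for %activity and AC50 from titration series. Cells: Jurkat NFAT-β-lactamase/M1 line, treated with compound plus 1 uM carbachol for 5 h, 37 °C.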

[3] = Stat Signaling Pathway (AID 446); details: ME-180 (cervical carcinoma) SIE beta-lactamase reporter, IL-6 stimulated, 5 h; at 17.2 µM (top of the series) unless noted;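 note: ME-180 cervical cancer cells given 40 pM IL-6 alongside compound; SIE-controlled beta-lactamase reporter measured as 460/530 nm FRET emission ratio; % is set by controls: 0 for no effect and ±100 for the full control effect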
Procedure, shortened: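 Emission at 460 and 530 nm (excitation 405 nm) reports SIE-controlled beta-lactamase in ME-180 cells. Cells received compound with 40 pM IL-6 for 5 hrs at 37 C; data scaled between 300 pM IL-6 and 125 nM JAK-inhibitor controls.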

[4] = molecular target: Glucocorticoid receptor (Homo sapiens) (UniProt P04150); assay: GR-GFP Redistribution (AID 450;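 active = compounds whose dose series gives a full or clear partial fitted curve of increased nuclear translocation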; note: potency is the fitted concentration of half-maximal effect)
Sequence of Glucocorticoid receptor (Homo sapiens) (P04150 whole entry, looked up, the tested form may be a part): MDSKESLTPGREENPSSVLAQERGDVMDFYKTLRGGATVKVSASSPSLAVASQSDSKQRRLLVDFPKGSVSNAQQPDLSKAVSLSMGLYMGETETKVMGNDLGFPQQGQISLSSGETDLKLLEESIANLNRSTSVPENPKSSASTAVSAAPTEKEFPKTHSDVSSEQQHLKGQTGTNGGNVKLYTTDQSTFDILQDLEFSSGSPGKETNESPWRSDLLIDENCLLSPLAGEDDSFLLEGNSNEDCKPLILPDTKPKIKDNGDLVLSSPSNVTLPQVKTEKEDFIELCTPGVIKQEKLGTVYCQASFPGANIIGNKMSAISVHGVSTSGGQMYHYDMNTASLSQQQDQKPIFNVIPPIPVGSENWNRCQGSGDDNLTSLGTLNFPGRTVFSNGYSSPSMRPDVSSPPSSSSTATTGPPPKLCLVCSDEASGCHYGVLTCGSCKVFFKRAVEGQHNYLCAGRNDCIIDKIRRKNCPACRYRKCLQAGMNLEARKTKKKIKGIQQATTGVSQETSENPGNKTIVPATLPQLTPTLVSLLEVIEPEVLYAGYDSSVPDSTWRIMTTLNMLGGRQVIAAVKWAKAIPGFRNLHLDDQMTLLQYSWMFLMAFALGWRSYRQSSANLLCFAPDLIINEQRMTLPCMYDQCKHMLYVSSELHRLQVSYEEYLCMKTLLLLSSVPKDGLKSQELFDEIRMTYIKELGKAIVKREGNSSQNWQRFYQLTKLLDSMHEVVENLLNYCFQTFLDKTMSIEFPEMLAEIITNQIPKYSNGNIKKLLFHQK

[5] = molecular target: Glucocorticoid receptor (Homo sapiens) (UniProt P04150); assay: GR-EFC Redistribution (AID 451; calls by dose curve; note: potency is the fitted concentration of half-maximal effect); details: CHO-K1 GR-EFC translocation, beta-gal luminescence, 2 h
Procedure, shortened: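 Translocation of GR-ED fusion to nuclear EA restores b-gal, read by luminescence after 1 h room-temperature detection. Engineered CHO-K1 biosensor cells, 1,000/well, exposed 2 h at 37 C to titrations up to 46 uM final.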

[6] = molecular target: Mitogen-activated protein kinase 10 (Mus musculus) (UniProt Q61831); assay: JNK3 AlphaScreen Assay (AID 530);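 note: kinase came from lysate of stimulated human HepG2 cells; signal reports phosphorylation of biotinylated GST-cJun 1-79 at Ser73 with 10 µM ATP; % is set by controls: 0 for no effect and ±100 for the full control effect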
Procedure, shortened: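 Kinase buffer: 20 mM Tris-HCl pH 7.6, 10 mM MgCl2, 1 mM DTT, 0.1 mM Na3VO4, 0.01% Tween-20; ATP 10 uM. Substrate biotin-GST-cJun(1-79), enzyme from activated HepG2 lysates. Detection by Ser73 phospho-antibody AlphaScreen.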

[7] = molecular target: 3',5'-cyclic-AMP phosphodiesterase 4B (Homo sapiens) (UniProt Q07343); assay: qHTS Assay for Inhibitors of PDE-IV (AID 607; active = well fitted activation curve with a large enough effect in the main read-out, with a control signal flat, not every such curve was filed as active; note: % of control where 0% means no effect)
Sequence of 3',5'-cyclic-AMP phosphodiesterase 4B (Homo sapiens) (Q07343 whole entry, looked up): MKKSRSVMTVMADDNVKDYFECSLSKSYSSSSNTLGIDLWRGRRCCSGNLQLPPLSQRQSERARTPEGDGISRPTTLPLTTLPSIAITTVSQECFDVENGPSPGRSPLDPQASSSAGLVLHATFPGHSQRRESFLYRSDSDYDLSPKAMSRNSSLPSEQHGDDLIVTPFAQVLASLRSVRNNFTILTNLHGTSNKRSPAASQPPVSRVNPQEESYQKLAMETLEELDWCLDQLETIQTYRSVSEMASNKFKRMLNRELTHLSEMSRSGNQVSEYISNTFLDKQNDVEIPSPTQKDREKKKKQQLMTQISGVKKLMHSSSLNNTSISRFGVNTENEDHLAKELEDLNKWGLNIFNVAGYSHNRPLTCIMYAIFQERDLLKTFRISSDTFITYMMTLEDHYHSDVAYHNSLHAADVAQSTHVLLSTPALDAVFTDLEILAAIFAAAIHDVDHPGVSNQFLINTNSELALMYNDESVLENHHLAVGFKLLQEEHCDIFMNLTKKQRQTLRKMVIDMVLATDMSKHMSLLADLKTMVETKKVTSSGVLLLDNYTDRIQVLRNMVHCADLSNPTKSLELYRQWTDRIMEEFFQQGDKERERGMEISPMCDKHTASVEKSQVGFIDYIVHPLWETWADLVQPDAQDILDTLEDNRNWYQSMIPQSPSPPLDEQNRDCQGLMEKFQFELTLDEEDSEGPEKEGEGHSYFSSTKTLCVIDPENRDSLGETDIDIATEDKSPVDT
Procedure, shortened: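 The readout is membrane depolarisation from a cAMP-sensing CNG channel, detected with a potential dye at ex 535/em 590. Cells were HEK293-derived (endogenous PDE-IV) at 1000 cells/well, titrated up to 22.9 uM final.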

[8] = molecular target: Guanine nucleotide-binding protein G(i) subunit alpha-1 (Homo sapiens) (UniProt P63096); assay: qHTS Assay for Inhibitors of RGS12 GoLoco Motif Activity (Green Fluorophore) (AID 879; active = well fitted curve in the direction sought with a large enough effect; an effect the other way counts as inactive or inconclusive;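 note: 0% = labeled peptide with Gαi1 and full inhibition = labeled peptide alone without protein; negative values mean loss of peptide binding seen as reduced polarization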)
Sequence of Guanine nucleotide-binding protein G(i) subunit alpha-1 (Homo sapiens) (P63096 whole entry, looked up): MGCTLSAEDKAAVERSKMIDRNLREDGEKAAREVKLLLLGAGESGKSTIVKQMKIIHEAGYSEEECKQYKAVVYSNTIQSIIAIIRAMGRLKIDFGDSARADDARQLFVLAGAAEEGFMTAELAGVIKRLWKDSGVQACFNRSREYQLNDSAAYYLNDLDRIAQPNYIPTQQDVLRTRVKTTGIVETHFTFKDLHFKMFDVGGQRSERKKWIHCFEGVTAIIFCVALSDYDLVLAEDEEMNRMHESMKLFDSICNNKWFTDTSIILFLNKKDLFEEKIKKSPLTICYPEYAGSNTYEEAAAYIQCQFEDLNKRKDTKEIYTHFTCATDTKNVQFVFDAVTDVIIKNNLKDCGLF
Procedure, shortened: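 A drop in FITC polarization marked displacement of the FITC-tagged RGS12 GoLoco peptide (10 nM) from Gαi1 (50 nM). Compounds were incubated 10 min at room temperature in Tris pH 7.5 buffer containing 150 mM NaCl, 0.1 mM GDP and 0.05% NP40; unlabeled peptide titration served as control.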

[9] = qHTS Assay for Identification of Small Molecule Agonists for Thrombopoietin (TPO) Signaling Pathway (AID 917; active = well fitted curve in the direction sought with a large enough effect; an effect the other way counts as inactive or inconclusive; note: % is set by controls: 0 for no effect and ±100 for the full control effect)
Procedure, shortened: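 Ba/F3 (mouse) + hTPO receptor + GpIIb-promoter luciferase; IL-3 withdrawn overnight; compound + 26 pM TPO (EC50), 24 hrs, 37 C, 5% CO2; Steadylite luminescence, 10 min RT.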

[10] = molecular target: Muscarinic acetylcholine receptor M1 (Rattus norvegicus) (UniProt P08482); assay: qHTS Assay for Antagonists of Acetylcholine Muscarinic M1 Receptor: Measurement of IP-One Response (AID 944; active = well fitted curve in the direction sought with a large enough effect; an effect the other way counts as inactive or inconclusive; note: nearly all actives have a fitted effect of over 75% in size)
Sequence of Muscarinic acetylcholine receptor M1 (Rattus norvegicus) (P08482 whole entry, looked up): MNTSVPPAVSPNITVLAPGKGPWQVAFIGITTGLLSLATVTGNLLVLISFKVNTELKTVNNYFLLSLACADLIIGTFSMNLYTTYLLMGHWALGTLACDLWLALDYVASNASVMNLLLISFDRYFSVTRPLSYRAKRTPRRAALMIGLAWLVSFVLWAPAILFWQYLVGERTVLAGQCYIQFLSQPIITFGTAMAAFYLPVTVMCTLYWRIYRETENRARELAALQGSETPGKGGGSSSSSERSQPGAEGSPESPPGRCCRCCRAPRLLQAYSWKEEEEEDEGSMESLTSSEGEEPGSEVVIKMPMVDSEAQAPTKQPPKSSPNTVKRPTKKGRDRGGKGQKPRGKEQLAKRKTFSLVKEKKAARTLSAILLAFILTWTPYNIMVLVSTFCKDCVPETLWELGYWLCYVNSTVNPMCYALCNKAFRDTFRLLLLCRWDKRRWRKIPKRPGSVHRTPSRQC
Procedure, shortened: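 Antagonism was measured as loss of carbachol-driven (EC80) IP1 accumulation in CHO cells carrying rat M1, using a homogeneous IP-One TR-FRET kit read at 620 and 665 nm.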

[11] = molecular target: Pyruvate kinase (Leishmania mexicana) (UniProt Q27686); assay: qHTS Validation Assay for Inhibitors of Leishmania Mexicana Pyruvate Kinase (AID 945; active = well fitted curve in the direction sought with a large enough effect; an effect the other way counts as inactive or inconclusive;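 note: 0% = DMSO only neutral control wells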)
Sequence of Pyruvate kinase (Leishmania mexicana) (Q27686 2-499 E452W): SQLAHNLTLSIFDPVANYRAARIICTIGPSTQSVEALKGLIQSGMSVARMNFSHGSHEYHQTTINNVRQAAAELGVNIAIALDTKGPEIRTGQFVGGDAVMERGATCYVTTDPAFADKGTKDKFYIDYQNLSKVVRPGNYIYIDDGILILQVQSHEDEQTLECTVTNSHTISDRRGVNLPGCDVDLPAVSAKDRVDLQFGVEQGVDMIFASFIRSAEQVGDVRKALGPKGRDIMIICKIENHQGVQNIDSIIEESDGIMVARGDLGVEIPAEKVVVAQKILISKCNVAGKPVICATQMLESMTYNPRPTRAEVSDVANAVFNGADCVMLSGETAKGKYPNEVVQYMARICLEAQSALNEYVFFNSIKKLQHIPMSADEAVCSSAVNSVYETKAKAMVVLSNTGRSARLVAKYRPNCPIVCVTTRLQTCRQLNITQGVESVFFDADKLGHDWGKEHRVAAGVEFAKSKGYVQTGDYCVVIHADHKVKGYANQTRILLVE
Procedure, shortened: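 Read-out: luminescence from PKLight stop/detection reagent, data normalized to DMSO. Reaction: 0.2 nM E451W LmPYK, 0.5 mM PEP, 0.1 mM ADP, pH 7.2, 1 h room temperature.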

[12] = molecular target: Pyruvate kinase PKM (Homo sapiens) (UniProt P14618); assay: qHTS Assay for Activators of Human Muscle Pyruvate Kinase (AID 954; active = well fitted curve in the direction sought with a large enough effect, not every such curve was filed as active;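 note: 0% = uninhibited enzyme and -100% = no enzyme or full thiadiazolimine inhibition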)
Sequence of Pyruvate kinase PKM (Homo sapiens) (P14618 whole entry, looked up): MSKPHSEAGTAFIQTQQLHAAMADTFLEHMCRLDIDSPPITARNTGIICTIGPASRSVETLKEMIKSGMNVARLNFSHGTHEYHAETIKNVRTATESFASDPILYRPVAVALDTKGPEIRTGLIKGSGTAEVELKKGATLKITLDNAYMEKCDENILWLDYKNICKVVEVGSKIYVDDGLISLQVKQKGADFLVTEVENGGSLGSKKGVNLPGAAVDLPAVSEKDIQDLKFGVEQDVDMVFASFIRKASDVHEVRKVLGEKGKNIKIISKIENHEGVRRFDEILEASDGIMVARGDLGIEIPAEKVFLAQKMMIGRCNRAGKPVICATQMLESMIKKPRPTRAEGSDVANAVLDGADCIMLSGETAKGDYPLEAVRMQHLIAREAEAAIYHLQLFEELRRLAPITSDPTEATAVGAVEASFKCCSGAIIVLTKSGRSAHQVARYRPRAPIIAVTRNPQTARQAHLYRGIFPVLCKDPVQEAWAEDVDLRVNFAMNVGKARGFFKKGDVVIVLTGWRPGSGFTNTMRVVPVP
Procedure, shortened: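 PKM2, human, >95% pure, 0.1 nM; PEP 0.5 mM (Km), ADP 0.1 mM; 50 mM imidazole pH 7.2, 50 mM KCl, 0.01% Tween 20, 0.05% BSA; 1 h RT; luciferase luminescence readout.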

[13] = molecular target: Alpha-galactosidase A (Homo sapiens) (UniProt P06280); assay: Counterscreen for Glucocerebrosidase Inhibitors: qHTS Assay for Human alpha-Galactosidase at pH 4.5 (AID 992; active = well fitted curve in the direction sought with a large enough effect; an effect the other way counts as inactive or inconclusive; note: 0% is about no effect)
Sequence of Alpha-galactosidase A (Homo sapiens) (P06280 whole entry, looked up): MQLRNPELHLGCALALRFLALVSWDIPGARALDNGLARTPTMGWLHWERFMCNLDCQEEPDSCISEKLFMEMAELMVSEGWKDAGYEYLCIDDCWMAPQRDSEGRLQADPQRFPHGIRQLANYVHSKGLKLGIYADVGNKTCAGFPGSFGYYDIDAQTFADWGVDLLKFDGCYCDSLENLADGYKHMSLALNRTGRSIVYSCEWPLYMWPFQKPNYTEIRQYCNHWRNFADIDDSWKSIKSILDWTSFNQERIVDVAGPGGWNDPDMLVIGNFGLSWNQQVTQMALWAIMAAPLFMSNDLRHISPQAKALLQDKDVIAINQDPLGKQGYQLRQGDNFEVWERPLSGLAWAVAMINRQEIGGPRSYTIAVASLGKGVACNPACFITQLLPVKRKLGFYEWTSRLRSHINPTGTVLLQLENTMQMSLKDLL
Procedure, shortened: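 Fluorogenic 4-MU alpha-D-galactoside (80 uM) hydrolysis, 2 nM enzyme, pH 4.5 citrate buffer + 0.005% Tween-20; 20 min RT; NaOH/glycine pH 10 stop; Ex365/Em440. Compounds titrated 0.7 nM–77 uM; Hill-equation AC50.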

[14] = molecular target: alpha-glucosidase (Oryza sativa, rice) (UniProt Q653V4); assay: Counterscreen for Glucocerebrosidase Inhibitors: qHTS Assay for Rice alpha-Glucosidase at pH 5.0 (AID 997; active = well fitted curve in the direction sought with a large enough effect; an effect the other way counts as inactive or inconclusive;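 note: 0% = full activity with enzyme and -100% = basal without enzyme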)
Procedure, shortened: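 Endpoint fluorogenic assay at pH 5.0: compounds (0.7 nM to 77 uM) titrated against 4 nM rice enzyme and 400 uM 4-MU-alpha-glucoside for 20 min at room temperature; NaOH/glycine stop, read ex 365/em 440 nm, Hill-fitted AC50.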

NCCC[C@@](N)(C(=O)O)C(F)F
inactive: activity change, negative = inhibition [1] 6.84% [at 38 µM] | activity change, negative = inhibition [2] -7.76% [at 38 µM] | activity, negative = inhibition [3] 2.8% [at 38 µM] | Potency [4] > 46 µM | Potency [5] > 46 µM | Potency [6] | Potency [7] | outcome [8] | Potency [9] | Potency [10] | Potency [11] | outcome [12] | outcome [13] | outcome [14]

O=CN1CCN(C(=O)CN2C(=O)c3ccccc3C2=O)CC1
inactive: activity change, negative = inhibition [1] 10.2% | activity change, negative = inhibition [2] 11.9% | activity, negative = inhibition [3] 6.47% | Potency [4] > 20.6 µM

CCOC(=O)c1[nH]c2ccc(C)cc2c1N=CN(CC)CC
inactive: activity change, negative = inhibition [1] 7.82% | activity change, negative = inhibition [2] -21.2% | activity, negative = inhibition [3] 10.4% | Potency [4] > 20.6 µM

CCNc1nc(Oc2ccccc2)nc(OC(C)C(=O)OCC)n1 (stereo unspecified)
inactive: activity change, negative = inhibition [1] -1.07% | activity change, negative = inhibition [2] 6.54% | activity, negative = inhibition [3] 1.47% | Potency [4] > 20.6 µM

C/C=C/c1ccccc1OCc1ccc(C(=O)O)o1
inactive: activity change, negative = inhibition [1] -6.57% | activity change, negative = inhibition [2] -2.78% | activity, negative = inhibition [3] -2.17% | Potency [4] > 20.6 µM

CCOc1ccc(-c2nc(C#N)c(N3CCN(CC)CC3)o2)cc1
inactive: activity change, negative = inhibition [1] -12.4% | activity change, negative = inhibition [2] 21% | activity, negative = inhibition [3] 19.7% | Potency [4] > 20.6 µM

Cc1cccn2c(=O)c3cc(C(=O)NCc4cccnc4)c(=N)n(C)c3nc12
inactive: activity change, negative = inhibition [1] 0.507% | activity change, negative = inhibition [2] 5.48% | activity, negative = inhibition [3] 10% | Potency [4] > 20.6 µM

Nc1ncn([C@@H]2O[C@@H](CO)[C@@H](O)[C@H]2O)c(=O)n1
inactive: activity change, negative = inhibition [1] -29.6% [at 38 µM] | activity change, negative = inhibition [2] -6.36% [at 38 µM] | activity, negative = inhibition [3] 2.98% [at 38 µM] | Potency [4] > 46 µM | Potency [5] > 46 µM | Potency [6] | Potency [7]

Cc1nnc2n(-c3ccccc3)c(=O)c3c4c(sc3n12)CC(C)CC4 (stereo unspecified)
inactive: activity change, negative = inhibition [1] 3.4% | activity change, negative = inhibition [2] -3.87% | activity, negative = inhibition [3] -2.29% | Potency [4] > 20.6 µM

O=C(O)c1cc(Cl)cc(Cc2cc(Cl)cc(C(=O)O)c2O)c1O
inactive: activity change, negative = inhibition [1] 10.2% [at 7.69 µM] | activity change, negative = inhibition [2] 10.6% [at 7.69 µM] | activity, negative = inhibition [3] -2.39% [at 7.69 µM] | Potency [4] > 46 µM | Potency [5] > 9.22 µM | activity change, negative = inhibition [6] 4.28% [at 11.4 µM] | Potency [7]
